Pf growth 96h = inhibits malaria parasite growth, 96 h | P. falciparum luciferase reporter growth, 96 h | Potency, µM (highest dose often 28.7 µM), for the others: at the highest dose activity change, negative = inhibition, most hits filed as inhibitors | actives 6.9% (n = 320,000) | AID 504834; further: potency means the concentration at half of the fitted maximal effect; on the % scale 0 is the no-effect control and ±100 the full control effect
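Infected RBCs, 2% Hct / 0.05% parasitemia final; luciferase-reporter P. falciparum; cpd 96 h, 37 C, 5% CO2; luciferase detection reagent; luminescence.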
HCV inh = HCV inhibition; actives 3.4% (n = 340,000); Huh7.5.1 HCVcc-Cre infection, luciferase reporter, 44 h; Potency, µM (top dose mostly 41.8 µM), without a hit: top-dose activity change, negative = inhibition, usual class: inhibitors; further: potency means the concentration at half of the fitted maximal effect; on the % scale 0 is the no-effect control and ±100 the full control effect
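Seed cells (1,000/well) for 4 h; treat with compound and infect with HCVcc-Cre, moi about 0.5. Incubate 44 h, then detect luciferase activity.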
CHX counter = affects cycloheximide protein synthesis inhibition readout, counter-screen | cell reporter, cycloheximide protein synthesis inhibition counterscreen | max response, % | actives 12% (n = 300,000); in the data active means max response mostly above about 13%, no sharp cut-off; inactive means mostly below about 14%; further: read at 38.3 µM for the half of the compounds with a filed dose; 0% is about no effect
Pf growth 48h = inhibits P. falciparum growth in the first generation, 48 h; P. falciparum luciferase growth in erythrocytes, 48 h; Potency, µM (titrated, usually from 28.7 µM), for inactives: at the highest dose activity change, negative = inhibition, actives largely listed as inhibitors; actives 5.9% (n = 310,000); AID 504832; further: potency means the concentration at half of the fitted maximal effect; on the % scale 0 is the no-effect control and ±100 the full control effect
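A one-generation exposure of luciferase-tagged malaria parasites in RPMI 1640/Albumax erythrocyte culture, 37 C and 5% CO2. Inhibition is inferred from decreased luminescence after adding detection reagent.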
HCMV antiviral = inhibitors of human cytomegalovirus; HFF cells, HCMV-luciferase reporter, 72 h; stronger effect = lower value; activity change, negative = inhibition, % at 57.5 µM; actives 4.5% (n = 410,000); in the data active means activity change below about -60%; inconclusive means no clear call, values can overlap the other calls; inactive means above about -39%; further: on the % scale 0 is the no-effect control and ±100 the full control effect
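Human foreskin fibroblasts infected with luciferase-reporter HCMV at MOI 1 PFU/cell, compounds at two doses. Luciferase measured 72 h post infection; normalized to buffer-only basal and Salinomycin (10uM) controls.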
Shiga inhibitor = Shiga toxin inhibition; Vero cells, Shiga toxin protein synthesis inhibition reporter; inhibition, % at 38.7 µM; actives 9.2% (n = 290,000); AID 2315; in the data active means inhibition mostly above about 28%, no sharp cut-off; inactive means mostly below about 43%; further: 0% is about no effect
Starred values were filed as active, the others as inactive; ? = inconclusive; · = no result given; [ ] = another dose, or the depositor's remark. In the library only some 21% were active in any assay of this set; here they are far more common. Unless noted, the call rests on the fitted dose curve; in most records, active means well fitted inhibition curve with a large enough effect; inconclusive means small, poorly fitted or top-dose-only effect, or another doubt; inactive means no such curve, though single readings can be large or run the other way.

SMILES | Pf growth 96h | HCV inh | CHX counter | Pf growth 48h | HCMV antiviral | Shiga inhibitor
Cc1cccc(C(=O)Oc2ccc(/C=N/NC(=O)c3ccc(O)cc3)cc2)c1 | 16% | 13% | 25* | ? | 11 | 29
CC(=O)NCCn1c(SCC(=O)NCc2ccco2)nc2ccccc2c1=O | 4.7µM* | 13% | -1 | 6% | -5 | -15
COCc1cc(C)nc(SCC[N+](C)(C)CC(=O)Nc2ccccc2)c1C#N | ? | 28% | 9 | ? | -30 | -5
O=C(O)c1cc(C2CC2)nn1-c1ccccc1 | 35% | 11% | -1 | · | 4 | -10
C/C(CC(=O)Nc1cc(Cl)ccc1Cl)=N\NC(=O)c1ccccc1Br | 2% | 18% | 9 | ? | -22 | 12
COc1ccc2nc(-c3nc4ccccc4[nH]3)c(C)nc2c1 | · | · | · | · | 17 | ·
Cc1nc2c(C(=O)NCCc3ccccc3)cnn2c(C)c1Cc1c(F)cccc1Cl | · | · | · | · | 8 | ·
Cc1[nH]c2ccccc2c1C(=O)CN1CC(C)OC(C)C1 (stereo unspecified) | -10% | 11% | -3 | 0% | · | 23
O=C(CCN1CCN(CCO)CC1)Nc1ccc(C2CCCC2)cc1 | -3% | ? | 2 | -21% | -35 | -4
CC(=O)Nc1ccc(C(=O)Nc2cc(C)on2)cc1 | 18% | 14% | 32* | 63% | 27 | 44*
CCOC(=O)c1cnc2c(ccc3ccccc32)c1Cl | 1% | 7% | 21* | ? | -24 | 121*
COc1ccc(CNC(=O)CSc2nc3cccnc3s2)cc1 | 72% | 9% | 15* | 87% | -3 | 17
COCCCNc1ncnc2ccc(C)cc12 | ? | ? | 15* | 48% | -63* | 39*
O=C1C(Nc2ccccc2)=CC(c2ccc(Br)cc2)N1c1ccccc1 (stereo unspecified) | · | · | · | · | 22 | ·
CSc1ccc(Cl)c(C(=O)NCCOc2ccccc2)c1 | ? | -7% | 26* | 22% | -30 | 34
CC(C)(C)OC(=O)NCc1ccc(CNC(=O)c2nc[nH]c2C(=O)N2CCc3ccccc3C2)cc1 | ? | ? | · | ? | 8 | ·
CCCCCCSc1cccc(-c2nc3ccc(C)cn3c2NCc2ccccc2)c1 | 12µM* | 3% | · | ? | 28 | ·
CCCCn1c(NC(=O)c2ccco2)c(S(=O)(=O)c2ccc(C)cc2)c2nc3ccccc3nc21 | ? | -4% | -2 | ? | 1 | 1
CC(C)CC(=O)[C@@H](O)Cc1ccc(O)cc1 | · | · | · | · | -17 | ·
CCN(CC)c1ccc(C=C(c2nnnn2-c2ccc(C)cc2)c2nnnn2-c2ccc(C)cc2)cc1 | ? | 21% | -4 | 1.7µM* | ? | -10
CCc1ccc(NC(=O)Cn2nnc(C(=O)NCc3ccco3)c2N)cc1 | ? | 19% | -6 | 24% | 12 | 1
Cc1c(NC(=O)c2nn(C(C)C)c(=O)c3ccccc23)c(=O)n(-c2ccccc2)n1C | · | · | · | · | -17 | ·
O=C(O)c1ccccc1NC(c1ccccc1)c1ccc2cccnc2c1O (stereo unspecified) | · | ? | · | · | -31 | ·
CCCOc1ccc(-c2cn3ccccc3n2)cc1 | ? | ? | 3 | 448% | -64* | 18
CC(C)(C)c1ccc(O)c(O)c1 | 19% | ? | · | -17% | -20 | ·
SMILES | Pf growth 96h | HCV inh | CHX counter | Pf growth 48h | HCMV antiviral | Shiga inhibitor
CCOC(=O)C1=C(C)N=C2c3ccccc3C(=O)C2C1c1ccccc1 (stereo unspecified) | -18% | -29% | -3 | ? | 12 | -12
CC(=O)n1cc([C@H]2C=C(C(=O)N3CCN(Cc4ccc5c(c4)OCO5)CC3)O[C@@H](OCCCCO)C2)c2ccccc21 | ? | ? | -1 | 0.93µM* | -13 | -4
C/C(=N\NC(=O)C1(C)CC1(Br)Br)c1ccc(NC(=O)C2CCC2)cc1 (stereo unspecified) | 5.2µM* | ? | -2 | ? | -26 | -2
Cc1cc(C)c2oc(C(=O)N(Cc3ccccc3)c3ccccn3)cc(=O)c2c1 | ? | -16% | 1 | 12µM* | -18 | 7
CC1CCN(S(=O)(=O)c2cn(CC(=O)N3CCN(c4cccc(C(F)(F)F)c4)CC3)cn2)CC1 | 16% | 11µM* | -8 | -1% | · | -4
Cc1ccc(S(=O)(=O)N2CCOCC2)cc1C(=O)N1CCc2ccccc21 | · | 4% | · | · | 8 | ·
CC(=O)Oc1cc2c(cc1Cl)C1(CC(c3ccccc3Cl)O2)CC(C)(C)NC(=S)N1 (stereo unspecified) | · | 10µM* | -3 | ? | -38 | -12
COc1ccc(NC(=O)c2onc(C)c2Cl)cc1 | 252% | -11% | 40* | 124% | 110 | 89*
COc1ccc(NC(=O)CN2CCN(CC(=O)Nc3ccccc3OC)CC2)c(OC)c1 | 32% | -19% | -2 | -5% | 15 | -9
CSCCC(C(=O)NC(C)(C)C)n1c(-c2ccc3c(c2)OCO3)nc2ccccc21 (stereo unspecified) | · | · | · | · | 50 | ·
COc1cccc(NC(=O)CCc2ccccc2)c1 | 139% | -23% | · | 62% | 17 | ·
C[C@@H]1CN([C@H](C)CO)C(=O)CCCn2cc(nn2)CO[C@H]1CN(C)C(=O)Nc1ccc2c(c1)OCCO2 | · | · | · | · | 74 | ·
O=C(CCc1ccccc1)Nc1cc2c(cc1C(=O)O)OCCCO2 | · | 11% | · | · | -3 | ·
CSc1nnc(NC(=O)C23CC4CC(CC(C4)C2)C3)s1 | 38% | 4% | 36* | 53% | 0 | 23
CC(C)OCCCn1c(=O)c2ccccc2n2c(CCC(=O)N3CCN(c4ccccn4)CC3)nnc12 | 4% | ? | -2 | ? | -32 | 8
O=C(NC1CCc2ccccc21)c1cc(COc2cncc(Cl)c2)on1 (stereo unspecified) | 7% | 13µM* | 57* | ? | 61 | 67*
O=C(COC(=O)CCc1ccccc1)Nc1ccc(F)cc1Cl | 49% | 7% | -2 | 26% | 11 | -10
COc1ccc(-c2nc3n(c(=O)c2C#N)CCS3)cc1OC | 35% | 4% | -1 | 29% | -5 | -17
CSCCC(NC(=O)c1ccccc1)C(=O)OCC(=O)Nc1ccc(C)c(Cl)c1 (stereo unspecified) | · | 11% | 0 | 27% | 63 | 14
O=C(Cn1cc(C(=O)c2ccco2)c2ccccc21)NC1CCCC1 | -21% | ? | 8 | ? | 57 | 14
COC(=O)C1=C[C@@H](C(=O)OC)C2C3=C(C(=O)[C@@]2(C)NC(=O)c2ccccc2)[C@H](c2ccccc2)[C@@H]2C(=O)N(c4ccccc4)C(=O)[C@@H]2[C@@H]3C1 (stereo partly specified) | · | · | 1 | · | · | -10
Nc1ccc2nc(-c3ccccc3)[nH]c2c1 | · | ? | 36* | 123% | 152 | 126*
O=C1OCCC1Sc1nnc(-c2ccc(Br)cc2)o1 (stereo unspecified) | · | 1% | -4 | 48% | -11 | -5

Screens (PubChem BioAssay)
